Data on 15 sequences can be found in paper PMC3218832.

Targets include RELARELA (p65 homodimer) (Homo sapiens, UniProt Q04206 1-307); p50p50 homodimer (Homo sapiens, UniProt P19838 7-356); RELB subunit;p50 subunit (Homo sapiens;Homo sapiens, UniProt Q01201;P19838 120-401;7-356).
Common to all, as to assay: protein binding microarray; high values mean tight binding
Conditions in all cases: dsDNA, one strand shown

In a further assay the target is T1, p52p52 homodimer (Homo sapiens, UniProt Q00653 4-332).
T1 sequence: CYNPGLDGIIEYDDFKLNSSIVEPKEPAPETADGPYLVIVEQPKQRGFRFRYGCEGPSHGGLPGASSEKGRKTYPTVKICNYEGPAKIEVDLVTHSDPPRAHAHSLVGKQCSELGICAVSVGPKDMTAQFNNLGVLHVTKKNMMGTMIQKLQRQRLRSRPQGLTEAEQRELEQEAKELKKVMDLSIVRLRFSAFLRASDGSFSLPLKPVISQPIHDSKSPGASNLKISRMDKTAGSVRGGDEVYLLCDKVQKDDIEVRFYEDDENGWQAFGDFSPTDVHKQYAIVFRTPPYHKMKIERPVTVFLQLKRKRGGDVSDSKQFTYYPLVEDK

Assay [1] deals with RELA (p65) subunit of heterodimer;p50 subunit (Homo sapiens;Homo sapiens, UniProt Q04206;P19838 1-307;7-356).
The target in assay [2] is RELA (p65) subunit of heterodimer;p52 subunit (Homo sapiens;Homo sapiens, UniProt Q04206;Q00653 1-307;4-332).
Another assay concerns the target T2, RELB subunit;p52 subunit (Homo sapiens;Homo sapiens, UniProt Q01201;Q00653 120-401;4-332).
T2 sequence 1: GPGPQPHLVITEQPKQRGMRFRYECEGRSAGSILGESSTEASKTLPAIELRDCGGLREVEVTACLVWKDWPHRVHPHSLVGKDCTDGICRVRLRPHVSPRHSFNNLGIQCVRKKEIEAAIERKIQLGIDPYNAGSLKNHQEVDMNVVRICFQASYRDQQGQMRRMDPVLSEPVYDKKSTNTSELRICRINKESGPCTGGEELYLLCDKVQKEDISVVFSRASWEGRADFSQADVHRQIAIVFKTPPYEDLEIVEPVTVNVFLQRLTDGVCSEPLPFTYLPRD
T2 sequence 2: T1 sequence

Assay [3] concerns the target C-Rel subunit;p50 subunit (Homo sapiens;Homo sapiens, UniProt Q04864;P19838 1-285;7-356).
Assay [4] addresses T3, C-Rel subunit;p52 subunit (Homo sapiens;Homo sapiens, UniProt Q04864;Q00653 1-285;4-332).
T3 sequence 1: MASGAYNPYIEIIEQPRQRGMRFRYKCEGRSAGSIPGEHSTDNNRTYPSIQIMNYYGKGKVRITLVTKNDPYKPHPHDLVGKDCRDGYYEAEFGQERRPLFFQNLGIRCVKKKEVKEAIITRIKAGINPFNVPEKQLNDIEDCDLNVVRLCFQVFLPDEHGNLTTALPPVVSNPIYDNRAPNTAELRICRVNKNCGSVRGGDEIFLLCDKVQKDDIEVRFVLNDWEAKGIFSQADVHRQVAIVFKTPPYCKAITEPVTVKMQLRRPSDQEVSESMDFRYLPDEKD
T3 sequence 2: T1 sequence

Chain of RELA (p65) subunit of heterodimer;p50 subunit (Q04206 1-307, chain 1 of 2): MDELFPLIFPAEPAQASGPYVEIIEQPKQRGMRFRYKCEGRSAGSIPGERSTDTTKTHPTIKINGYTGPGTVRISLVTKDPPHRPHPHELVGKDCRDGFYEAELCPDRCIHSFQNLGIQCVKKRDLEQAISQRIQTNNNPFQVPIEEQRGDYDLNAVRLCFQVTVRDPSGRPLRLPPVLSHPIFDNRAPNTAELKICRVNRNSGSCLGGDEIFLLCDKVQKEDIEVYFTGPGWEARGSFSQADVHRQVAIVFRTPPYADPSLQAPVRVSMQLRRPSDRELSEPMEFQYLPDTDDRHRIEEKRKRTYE
Chain of RELA (p65) subunit of heterodimer;p50 subunit (P19838 7-356, chain 2 of 2): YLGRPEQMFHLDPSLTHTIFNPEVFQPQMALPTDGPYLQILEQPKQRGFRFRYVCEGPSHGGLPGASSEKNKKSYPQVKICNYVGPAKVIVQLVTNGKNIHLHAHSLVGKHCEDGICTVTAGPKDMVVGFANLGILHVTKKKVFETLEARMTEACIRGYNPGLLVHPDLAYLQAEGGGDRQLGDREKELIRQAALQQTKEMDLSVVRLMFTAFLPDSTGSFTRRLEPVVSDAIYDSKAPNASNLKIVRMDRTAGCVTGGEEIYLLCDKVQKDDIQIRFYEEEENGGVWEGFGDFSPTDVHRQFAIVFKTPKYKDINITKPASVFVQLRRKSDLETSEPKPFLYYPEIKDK
Chain of RELARELA (p65 homodimer) (Q04206 1-307): as the sequence (Q04206 1-307, chain 1 of 2) above
Chain of p50p50 homodimer (P19838 7-356): as the sequence (P19838 7-356, chain 2 of 2) above

For GAAGATTTCCT, the binding signal with RELARELA (p65 homodimer) was 0.421 z-score; in the assay with p50p50 homodimer, -0.715 z-score; with p52p52 homodimer, -0.513 z-score; in assay [1], -0.241 z-score; in assay [2] it was -0.568 z-score; in the assay with RELB subunit;p50 subunit, -0.764 z-score. For the same sequence, the figures for the binding signal (with RELB subunit;p52 subunit; in assay [3]; in assay [4]) were -0.77 z-score, -0.169 z-score and -0.383 z-score, respectively.

CAAGAGATCCT: the binding signal in the assay with RELARELA (p65 homodimer) is -0.295 z-score; in the assay with p50p50 homodimer it was -1.92 z-score; with p52p52 homodimer, -0.611 z-score; in assay [1] it was -1.27 z-score; in assay [2] it was -1.22 z-score; in the assay with RELB subunit;p50 subunit it was -0.959 z-score. Also, the results for the binding signal (with RELB subunit;p52 subunit; in assay [3]; in [4]) were -0.999 z-score, -1.42 z-score and -1.16 z-score, respectively.

For CGGTTCATCCT, the binding signal with RELARELA (p65 homodimer) is -0.997 z-score; with p50p50 homodimer, -1.12 z-score; with p52p52 homodimer it was -0.513 z-score; in assay [1] it was -0.88 z-score; in assay [2] it was -0.9 z-score; with RELB subunit;p50 subunit it was -0.96 z-score. Besides, the binding signal is -0.765 z-score in the assay with RELB subunit;p52 subunit, -1.41 z-score in assay [3] and -1.01 z-score in assay [4].

As for GAGGACGTCCC, the binding signal with RELARELA (p65 homodimer) was 0.381 z-score; in the assay with p50p50 homodimer it was 0.144 z-score; with p52p52 homodimer, 0.388 z-score; in assay [1], 0.0977 z-score; in [2], 0.262 z-score; with RELB subunit;p50 subunit it was 0.14 z-score. In addition, the binding signal was found to be 0.0168 z-score with RELB subunit;p52 subunit, 0.15 z-score in [3] and 0.205 z-score in assay [4].

On to AAGTAGTCCCC, for which the binding signal stood at 0.275 z-score in the assay with RELARELA (p65 homodimer); 1.21 z-score with p50p50 homodimer; 1 z-score with p52p52 homodimer; 1.09 z-score in [1]; 1.01 z-score in assay [2]; 1.36 z-score with RELB subunit;p50 subunit. In addition, the binding signal with RELB subunit;p52 subunit amounted to 1.04 z-score; in assay [3], 1.07 z-score; in [4] it was 0.58 z-score.

AAGATTCTCCT: the binding signal with RELARELA (p65 homodimer) is -0.184 z-score; with p50p50 homodimer it was -1.03 z-score; in the assay with p52p52 homodimer, -0.669 z-score; in assay [1], -0.803 z-score; in [2], -0.991 z-score; with RELB subunit;p50 subunit, -0.921 z-score. In addition, the binding signal was -0.819 z-score in the assay with RELB subunit;p52 subunit, -1.1 z-score in assay [3] and -0.941 z-score in assay [4].

Regarding AGGTTCATCCC, the binding signal was -0.622 z-score in the assay with RELARELA (p65 homodimer); -0.302 z-score in the assay with p50p50 homodimer; -0.0688 z-score with p52p52 homodimer; -0.431 z-score in assay [1]; -0.313 z-score in assay [2]; -0.476 z-score in the assay with RELB subunit;p50 subunit. The binding signal with RELB subunit;p52 subunit was -0.362 z-score; in [3], -0.498 z-score; in assay [4] it was -0.243 z-score.

Take AAATAGATCCC: the binding signal in the assay with RELARELA (p65 homodimer) is -0.751 z-score; with p50p50 homodimer it was -0.68 z-score; in the assay with p52p52 homodimer it was -0.334 z-score; in [1], -0.662 z-score; in assay [2] it was -0.554 z-score; in the assay with RELB subunit;p50 subunit it was -0.403 z-score. The binding signal in the assay with RELB subunit;p52 subunit is -0.661 z-score; in assay [3], -0.87 z-score; in assay [4] it was -0.679 z-score.

Turning to AAAGTGCCCCC, the binding signal amounted to 0.331 z-score in the assay with RELARELA (p65 homodimer); 1.09 z-score with p50p50 homodimer; 0.518 z-score in the assay with p52p52 homodimer; 0.793 z-score in assay [1]; 0.904 z-score in assay [2]; 0.839 z-score in the assay with RELB subunit;p50 subunit. Moreover, the binding signal with RELB subunit;p52 subunit turned out to be 1.17 z-score; in assay [3] it was 0.964 z-score; in [4], 0.619 z-score.

Consider CGGTGTCTCCC, for which the binding signal with RELARELA (p65 homodimer) is -0.108 z-score; with p50p50 homodimer, -0.00286 z-score; in the assay with p52p52 homodimer, 0.283 z-score; in assay [1] it was 0.0635 z-score; in [2], 0.211 z-score; with RELB subunit;p50 subunit, -0.121 z-score. The binding signal is 0.143 z-score in the assay with RELB subunit;p52 subunit, -0.0512 z-score in [3] and 0.354 z-score in [4].

As for AGATTCTTCCT, the binding signal with RELARELA (p65 homodimer) was -0.0679 z-score; with p50p50 homodimer it was -0.78 z-score; with p52p52 homodimer, -0.546 z-score; in [1], -0.559 z-score; in [2] it was -0.896 z-score; with RELB subunit;p50 subunit, -0.929 z-score. In addition, the binding signal was -0.93 z-score in the assay with RELB subunit;p52 subunit, -0.642 z-score in assay [3] and -0.588 z-score in assay [4].

In the case of GAAGGGACCCC, the binding signal in the assay with RELARELA (p65 homodimer) was -0.812 z-score; in the assay with p50p50 homodimer it was 0.244 z-score; with p52p52 homodimer, 0.629 z-score; in [1], -0.173 z-score; in assay [2] it was 0.512 z-score; with RELB subunit;p50 subunit, 0.268 z-score. For the same sequence, the binding signal was 0.639 z-score in the assay with RELB subunit;p52 subunit, -0.159 z-score in [3] and 0.296 z-score in assay [4].

On to AGAAGTCCCCC, for which the binding signal with RELARELA (p65 homodimer) turned out to be 0.863 z-score; in the assay with p50p50 homodimer, 1.4 z-score; with p52p52 homodimer it was 1.58 z-score; in [1] it was 1.97 z-score; in assay [2] it was 1.75 z-score; with RELB subunit;p50 subunit it was 2.05 z-score. The results for the binding signal (with RELB subunit;p52 subunit; in [3]; in assay [4]) were 2.01 z-score, 1.53 z-score and 1.63 z-score, respectively.

CGGGATGCCCC: the binding signal was found to be 1.39 z-score with RELARELA (p65 homodimer); 0.572 z-score with p50p50 homodimer; 2.24 z-score with p52p52 homodimer; 1.51 z-score in assay [1]; 1.6 z-score in assay [2]; 1.24 z-score with RELB subunit;p50 subunit. Also, the binding signal with RELB subunit;p52 subunit worked out at 1.28 z-score; in [3], 0.949 z-score; in assay [4] it was 1.61 z-score.

Turning to GAGATACCCCT, the binding signal with RELARELA (p65 homodimer) is -0.299 z-score; with p50p50 homodimer, 0.87 z-score; in the assay with p52p52 homodimer it was 0.576 z-score; in [1], 0.915 z-score; in [2], 1.1 z-score; with RELB subunit;p50 subunit, 0.817 z-score. In addition, the figures for the binding signal (in the assay with RELB subunit;p52 subunit; in assay [3]; in [4]) were 1.63 z-score, 0.434 z-score and 0.859 z-score, respectively.
